Screen size: about 39,000 compounds; about 1,500 (3.8%) were called active. Only a selection was taken, and actives are over-represented in it overall.

Consider 60 molecules from the antibiotic and cytotoxicity screens of Wong et al. (2023).

The assay deals with HSkMC (human skeletal muscle cells). The assay can be described thus: cytotoxicity call (relative viability < 0.9). As to conditions: 10 µM.
On to `C[C@H](CO)N1C[C@H](C)[C@@H](CN(C)C(=O)c2ccccc2)OCCCC[C@H](C)Oc2ccc(NC(=O)NC3CCCCC3)cc2C1=O`, for which the cytotoxicity call was “inactive”. Turning to `O=C(C[C@@H]1CC=CCC[C@@H](Cc2ccc(F)cc2)C(=O)OC[C@@H](Cc2c[nH]c3ccccc23)NC1=O)N[C@H](CO)Cc1ccccc1`, the cytotoxicity call was “active”. Turning to `C[C@@H]1CCCCO[C@H](CN(C)S(=O)(=O)c2ccc(F)cc2)[C@H](C)CN([C@@H](C)CO)C(=O)c2cc(NS(=O)(=O)c3ccc(Cl)cc3)ccc2O1`, the cytotoxicity call is “inactive”. The entry for `C[C@@H]1CN([C@H](C)CO[Si](C)(C)C(C)(C)C)C(=O)c2cc(NC(=O)C3CCCCC3)ccc2O[C@H]1CN(C)C(=O)c1ccc(Cl)cc1` is “inactive”; for `C[C@@H]1CN([C@H](C)CO)C(=O)c2cc(N(C)C)ccc2O[C@@H](C)CCCCO[C@@H]1CN(C)S(=O)(=O)c1cn(C)cn1` it is “inactive”. The entry for `COc1ccc(S(=O)(=O)Nc2ccc3c(c2)C(=O)N([C@@H](C)CO)C[C@H](C)[C@H](CN(C)C(=O)Nc2cccc4ccccc24)OCCCC[C@H](C)O3)cc1` is “inactive”; for `C[C@H]1CN([C@@H](C)CO)C(=O)CCCn2nncc2CO[C@H]1CN(C)S(=O)(=O)c1cn(C)cn1` it is “inactive”; for `C[C@@H]1CCCCO[C@H](CN(C)S(=O)(=O)c2cccs2)[C@H](C)CN([C@@H](C)CO)C(=O)c2cc(NC(=O)c3ccccc3)ccc2O1` it is “inactive”. To `Nc1ncnc2c1c(I)cn2[C@@H]1O[C@H](CO)[C@@H](O)[C@H]1O` belongs “inactive”; to `O=C(C[C@H]1C[C@@H]2c3cc(NC(=O)Nc4ccc(C(F)(F)F)cc4)ccc3O[C@@H]2[C@@H](CO)O1)NCc1ccc(Cl)cc1`, “inactive”; to `O=C(NOCCO)c1cc(CN2OCCCC2=O)c(F)c(F)c1Nc1ccc(I)cc1F`, “inactive”.

Take `O=C1c2ccccc2C(=O)c2c1ccc(O)c2O`: the cytotoxicity call was “inactive”. Turning to `Cc1ccc(C(=O)Nc2ccc(S(=O)(=O)O)c3cc(S(=O)(=O)O)cc(S(=O)(=O)O)c23)cc1NC(=O)c1cccc(NC(=O)Nc2cccc(C(=O)Nc3cc(C(=O)Nc4ccc(S(=O)(=O)O)c5cc(S(=O)(=O)O)cc(S(=O)(=O)O)c45)ccc3C)c2)c1`, the cytotoxicity call was “inactive”. To `COCC(=O)Nc1ccc2c(c1)C(=O)N(C)[C@H]1CC[C@@H](CC(=O)NCc3ccccc3Cl)O[C@@H]1CO2` belongs “inactive”. The entry for `C[C@H](CO)N1C[C@H](C)[C@@H](CN(C)Cc2ccncc2)Oc2ccc(NS(=O)(=O)c3ccc(F)cc3)cc2C1=O` is “inactive”; for `C[C@H]1CN([C@@H](C)CO)C(=O)c2cc(NC(=O)Cn3cnnn3)ccc2O[C@@H]1CN(C)C(=O)NC1CCCCC1` it is “inactive”. The entry for `C[C@@H]1CN([C@H](C)CO)C(=O)Cc2cc(NS(=O)(=O)c3ccc(F)cc3)ccc2O[C@@H]1CN(C)Cc1ccc(Oc2ccccc2)cc1` is “active”; for `Cc1ccc(S(=O)(=O)N(C)C[C@H]2Oc3c(NC(=O)Nc4ccc(C(F)(F)F)cc4)cccc3C(=O)N([C@@H](C)CO)C[C@H]2C)cc1` it is “active”; for `C[C@H]1CN([C@@H](C)CO)C(=O)c2cccc(NS(=O)(=O)c3ccc(Cl)cc3)c2O[C@@H]1CN(C)C(=O)Nc1ccc(C(F)(F)F)cc1` it is “inactive”. On to `COc1ccc(NC(=O)Nc2ccc3c(c2)C(=O)N([C@@H](C)CO)C[C@@H](C)[C@H](CN(C)C(=O)Nc2c(C)noc2C)OCCCC[C@H](C)O3)cc1`, for which the cytotoxicity call was “inactive”. As for `O=C(N[C@@H]1CC=CC[C@H](CC(=O)N(CCO)Cc2ccccc2)C(=O)N[C@@H](Cc2ccccc2)COC1=O)OCC1c2ccccc2-c2ccccc21`, the cytotoxicity call was “inactive”. To `Cc1ccc(C(=O)O)c(=O)[nH]1` belongs “inactive”; to `COc1ccccc1CNC(=O)C[C@@H]1C[C@@H]2c3cc(NS(=O)(=O)c4ccc(F)cc4)ccc3O[C@@H]2[C@@H](CO)O1`, “inactive”; to `C[C@H]1CN([C@@H](C)CO)C(=O)Cc2cc(NC(=O)Nc3cc(Cl)cc(Cl)c3)ccc2O[C@H]1CN(C)S(=O)(=O)c1ccc(Oc2ccccc2)cc1`, “inactive”. The entry for `CN(C)C(=O)c1cccc(-c2cccc(-c3nc(C(=O)NC4CCCCC4)cc4c3[C@@H](CCO)N([S@@](=O)C(C)(C)C)C4)c2)c1` is “active”. For `C[C@@H]1CN([C@@H](C)CO[Si](C)(C)C(C)(C)C)C(=O)c2cc(NC(=O)Nc3ccccc3)ccc2O[C@@H](C)CCCCO[C@H]1CN(C)S(=O)(=O)c1ccc(F)cc1`, the cytotoxicity call was “inactive”. To `COc1ccc(CN(C)C[C@@H]2OCCCC[C@H](C)Oc3ccc(NC(=O)Nc4cccc5ccccc45)cc3C(=O)N([C@H](C)CO)C[C@H]2C)cc1` belongs “active”. `C[C@H](CO)N1C[C@H](C)[C@H](CN(C)S(=O)(=O)c2ccccc2)Oc2ccc(NS(=O)(=O)c3cn(C)cn3)cc2C1=O`: the cytotoxicity call is “inactive”.

In the case of `Cc1noc(C)c1NC(=O)N(C)C[C@@H]1Oc2ccc(NS(=O)(=O)c3cn(C)cn3)cc2C(=O)N([C@H](C)CO)C[C@@H]1C`, the cytotoxicity call is “inactive”. To `c1cnc(-c2cc[nH]n2)cn1` belongs “inactive”. To `OS(=O)(=O)c1ccc(cc1)/C/1=C\2/N/C(=C(\C3=N/C(=C(/c4ccc(cc4)S(=O)(=O)O)c4ccc([nH]4)/C(=C\4/C=CC1=N4)c1ccc(cc1)S(=O)(=O)O)C=C3)c1ccc(cc1)S(=O)(=O)O)C=C2` belongs “inactive”; to `Cc1noc(C)c1S(=O)(=O)Nc1ccc2c(c1)C(=O)N([C@H](C)CO)C[C@H](C)[C@H](CN(C)C(=O)Nc1cccc3ccccc13)OCCCC[C@@H](C)O2`, “inactive”. Turning to `C[C@@H]1CN([C@@H](C)CO)C(=O)c2cc(NS(=O)(=O)c3ccc(Cl)cc3)ccc2O[C@H]1CN(C)Cc1ccc(Oc2ccccc2)cc1`, the cytotoxicity call is “inactive”. Take `C[C@@H]1CCCCO[C@@H](CN(C)C(=O)Cc2ccccc2)[C@@H](C)CN([C@@H](C)CO)C(=O)c2cc(NS(=O)(=O)c3ccc(Cl)cc3)ccc2O1`: the cytotoxicity call was “inactive”.

For the molecule `COc1ccc(S(=O)(=O)N(C)C[C@H]2Oc3c(NC(=O)NC(C)C)cccc3C(=O)N([C@H](C)CO)C[C@H]2C)cc1`, the cytotoxicity call was “inactive”. The entry for `O=C(OCC1OC(OC(=O)c2cc(O)c(O)c(OC(=O)c3cc(O)c(O)c(O)c3)c2)C(OC(=O)c2cc(O)c(O)c(OC(=O)c3cc(O)c(O)c(O)c3)c2)C(OC(=O)c2cc(O)c(O)c(OC(=O)c3cc(O)c(O)c(O)c3)c2)C1OC(=O)c1cc(O)c(O)c(OC(=O)c2cc(O)c(O)c(O)c2)c1)c1cc(O)c(O)c(OC(=O)c2cc(O)c(O)c(O)c2)c1` (stereo not given) is “inactive”; for `C[C@H]1CN([C@@H](C)CO)C(=O)Cc2cc(NC(=O)Nc3ccc(C(F)(F)F)cc3)ccc2O[C@H]1CN(C)Cc1ccccc1` it is “active”. To `C[C@@H]1CN([C@@H](C)CO)C(=O)Cc2cc(NC(=O)Nc3ccc(C(F)(F)F)cc3)ccc2O[C@H]1CN(C)Cc1ccccc1` belongs “inactive”. To `C[C@@H]1CN([C@@H](C)CO)C(=O)c2cc(NC(=O)NC3CCCCC3)ccc2O[C@@H](C)CCCCO[C@@H]1CN(C)C(=O)Nc1ccc2c(c1)OCO2` belongs “inactive”. Regarding `CO[C@@]12[C@@H]3N[C@@H]3CN1C1=C(C(=O)C(N)=C(C)C1=O)[C@@H]2COC(N)=O`, the cytotoxicity call was “active”. To `CON=C1CC2(CC3CC(CC=C(C)CC(C)C=CC=C4COC5C(O)C(C)=CC(C(=O)O3)C45O)O2)OC(C(C)=CC(C)C)C1C` (stereo not given) belongs “active”; to `C[C@@H]1O[C@@H](O[C@H]2[C@H](O[C@H]3[C@H](O)[C@@H](O[C@@H]4O[C@H](CO)[C@@H](O[C@@H]5O[C@H](CO)[C@H](O)[C@H]5O)[C@H](O)[C@H]4O)[C@H](O[C@H]4CC[C@]5(C)[C@H]6CC[C@]78OC[C@@]9(CCC(C)(C)C[C@@H]97)[C@H](O)C[C@@]8(C)[C@]6(C)CC[C@H]5C4(C)C)O[C@@H]3C(=O)O)O[C@H](CO)[C@H](O)[C@@H]2O)[C@H](O)[C@H](O)[C@H]1O`, “inactive”; to `CN1C2=CC(=O)/C(=N\NC(N)=O)C=C2C[C@H]1S(=O)(=O)O`, “inactive”.

As for `C[C@@H]1CN([C@@H](C)CO)C(=O)c2cc(NC(=O)Nc3ccc(C(F)(F)F)cc3)ccc2O[C@H]1CN(C)Cc1ccc(-c2ccccc2)cc1`, the cytotoxicity call is “active”. Consider `COc1ccc(S(=O)(=O)Nc2ccc3c(c2)C(=O)N([C@H](C)CO)C[C@@H](C)[C@@H](CN(C)S(C)(=O)=O)O3)cc1`, for which the cytotoxicity call is “inactive”.

On to `C[C@@H]1CN([C@@H](C)CO)C(=O)Cc2cc(NS(=O)(=O)c3ccc(F)cc3)ccc2O[C@@H]1CN(C)Cc1ccc(-c2ccccc2)cc1`, for which the cytotoxicity call was “active”. To `COc1cccc(NC(=O)N(C)C[C@@H]2Oc3cc(C#Cc4ccncc4)ccc3S(=O)(=O)N([C@H](C)CO)C[C@@H]2C)c1` belongs “inactive”; to `CC(C)Cn1cnc2c1c(=O)n(C)c(=O)n2C`, “inactive”. `CCCCCCCc1c(C)c(O)cc2c1[nH]c1ccccc12`: the cytotoxicity call is “inactive”. The entry for `C[C@@H]1CN([C@@H](C)CO)C(=O)Cc2cc(NC(=O)NC3CCCCC3)ccc2O[C@H]1CN(C)Cc1ccc(Cl)c(Cl)c1` is “inactive”; for `O=C(NC1CC1)[C@@H]1c2ccccc2C(=O)N(Cc2cc(C(F)(F)F)cc(C(F)(F)F)c2)[C@H]1c1ccc(CO)cc1` it is “inactive”. The entry for `COc1ccc(NC(=O)N(C)C[C@@H]2OCCCC[C@H](C)Oc3ccc(NS(=O)(=O)c4ccc(F)cc4)cc3C(=O)N([C@H](C)CO)C[C@H]2C)cc1` is “inactive”; for `COc1cccc(-c2ccc3c(c2)O[C@H](CN(C)C(=O)C2CCOCC2)[C@H](C)CN([C@H](C)CO)S3(=O)=O)c1` it is “inactive”; for `CC(C)(Sc1cc(C(C)(C)C)c(O)c(C(C)(C)C)c1)Sc1cc(C(C)(C)C)c(OCC(=O)O)c(C(C)(C)C)c1` it is “active”. To `C[C@@H]1CCCCO[C@@H](CN(C)S(=O)(=O)c2ccc(F)cc2)[C@@H](C)CN([C@@H](C)CO)C(=O)c2cc(NC(=O)NC3CCCCC3)ccc2O1` belongs “inactive”. With `COCC(=O)N1C[C@]2(C1)CN([C@H](CO)c1c2c2ccc(cc2n1C)OC)C(=O)CN1CCOCC1`, the cytotoxicity call was “inactive”. The entry for `C[C@H]1CCCCO[C@H](CN(C)Cc2ccc3c(c2)OCO3)[C@@H](C)CN([C@@H](C)CO)C(=O)c2cc(NC(=O)Nc3ccc(C(F)(F)F)cc3)ccc2O1` is “active”; for `C[C@H]1O[C@@H](O[C@H]2[C@@H](O)C[C@H](O[C@H]3[C@@H](O)C[C@H](O[C@H]4CC[C@@]5(C)[C@H](CC[C@@H]6[C@@H]5C[C@@H](O)[C@]5(C)[C@@H](C7=CC(=O)OC7)CC[C@]65O)C4)O[C@@H]3C)O[C@@H]2C)C[C@H](O)[C@@H]1O` it is “active”; for `C[C@H]1[C@@H](O)[C@@H](C)\C=C/C=C\C=C/C=C\C=C/C=C\C=C/[C@@H](O[C@H]2O[C@H](C)[C@@H](O)[C@H](N)[C@@H]2O)C[C@H]2O[C@](O)(C[C@@H](O)C[C@@H](O)[C@@H](O)CC[C@@H](O)C[C@@H](O)CC(=O)O[C@H]1C)C[C@@H](O)[C@@H]2C(=O)O` it is “inactive”. Consider `C[C@@H]1CN([C@H](C)CO)C(=O)c2cc(NC(=O)Nc3cccc4ccccc34)ccc2O[C@H]1CN(C)Cc1ccc(Oc2ccccc2)cc1`, for which the cytotoxicity call was “inactive”.
